Consider 17 compounds from ChEMBL document CHEMBL1961873, “Compounds: GSK PKIS; Assays: Nanosyn kinase panel” (2012).

The target of assay [1] is T1, Serine/threonine-protein kinase TBK1 (Homo sapiens) (UniProt Q9UHD2).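 Further: values are mean inhibition of TBK1, screened as part of the GSK published kinase inhibitor set.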
T1 sequence (whole entry): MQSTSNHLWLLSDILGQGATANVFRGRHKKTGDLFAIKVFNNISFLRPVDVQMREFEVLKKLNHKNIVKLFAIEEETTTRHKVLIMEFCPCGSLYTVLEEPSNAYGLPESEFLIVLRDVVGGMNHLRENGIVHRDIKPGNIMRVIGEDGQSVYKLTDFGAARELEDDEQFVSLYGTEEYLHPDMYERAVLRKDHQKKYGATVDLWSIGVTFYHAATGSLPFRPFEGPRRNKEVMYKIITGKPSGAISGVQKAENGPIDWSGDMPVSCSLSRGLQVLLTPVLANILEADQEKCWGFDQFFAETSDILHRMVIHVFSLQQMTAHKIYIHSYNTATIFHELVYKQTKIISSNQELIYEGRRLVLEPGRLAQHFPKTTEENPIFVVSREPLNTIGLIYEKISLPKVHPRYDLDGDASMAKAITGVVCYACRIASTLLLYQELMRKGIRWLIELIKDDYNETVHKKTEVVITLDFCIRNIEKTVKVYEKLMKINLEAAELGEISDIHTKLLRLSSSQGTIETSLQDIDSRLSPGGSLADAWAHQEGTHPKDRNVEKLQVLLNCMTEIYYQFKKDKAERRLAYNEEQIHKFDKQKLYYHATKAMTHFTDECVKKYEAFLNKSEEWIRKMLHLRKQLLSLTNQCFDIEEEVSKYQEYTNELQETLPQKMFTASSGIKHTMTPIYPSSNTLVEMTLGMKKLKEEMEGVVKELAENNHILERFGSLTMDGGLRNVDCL
Conditions: at 1 µM.

The target of assay [2] is T2, Testis-specific serine/threonine-protein kinase 1 (Homo sapiens) (UniProt Q9BXA7).
T2 sequence (whole entry): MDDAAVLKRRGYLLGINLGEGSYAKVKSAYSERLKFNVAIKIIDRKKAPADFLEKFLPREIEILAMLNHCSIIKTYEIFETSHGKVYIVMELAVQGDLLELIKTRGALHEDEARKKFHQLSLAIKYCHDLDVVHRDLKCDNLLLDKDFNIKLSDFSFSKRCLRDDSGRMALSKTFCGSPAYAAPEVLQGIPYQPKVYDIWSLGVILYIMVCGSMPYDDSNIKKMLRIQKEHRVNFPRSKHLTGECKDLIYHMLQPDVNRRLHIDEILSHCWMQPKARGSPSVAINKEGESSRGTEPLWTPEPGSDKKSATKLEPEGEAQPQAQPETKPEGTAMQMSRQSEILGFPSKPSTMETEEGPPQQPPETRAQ
Conditions: at 0.1 µM.

The target of assay [3] is T2, Testis-specific serine/threonine-protein kinase 1 (Homo sapiens). The settings on record: at 1 µM.
The target in assay [4] is T3, Testis-specific serine/threonine-protein kinase 2 (Homo sapiens) (UniProt Q96PF2).
T3 sequence (whole entry): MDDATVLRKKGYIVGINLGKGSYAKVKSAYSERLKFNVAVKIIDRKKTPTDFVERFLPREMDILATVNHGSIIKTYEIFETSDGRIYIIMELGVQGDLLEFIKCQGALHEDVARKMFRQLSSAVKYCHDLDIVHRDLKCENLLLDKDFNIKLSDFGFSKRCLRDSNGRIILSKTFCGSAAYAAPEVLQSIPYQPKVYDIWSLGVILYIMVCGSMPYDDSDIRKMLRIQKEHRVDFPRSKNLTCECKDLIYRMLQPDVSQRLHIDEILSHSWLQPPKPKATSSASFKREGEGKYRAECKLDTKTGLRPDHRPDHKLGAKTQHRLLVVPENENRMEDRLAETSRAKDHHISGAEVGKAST
The settings on record: at 0.1 µM.

For assay [5], the target named is T3, Testis-specific serine/threonine-protein kinase 2 (Homo sapiens). The settings on record: at 1 µM.
Assay [6] addresses Casein kinase I isoform alpha (Homo sapiens) (UniProt P48729). Conditions: at 0.1 µM.
Assay [7] has the same target. The settings on record: at 1 µM.
Assay [8] addresses Casein kinase I isoform gamma-1 (Homo sapiens) (UniProt Q9HCP0). The settings on record: at 0.1 µM.
Assay [9] has the same target. Conditions: at 1 µM.
Assay [10] deals with Casein kinase I isoform gamma-2 (Homo sapiens) (UniProt P78368). The settings on record: at 0.1 µM.

The structures appear in SMILES notation.

Chain of Casein kinase I isoform gamma-1 (Homo sapiens) (Q9HCP0 whole entry, looked up, canonical isoform): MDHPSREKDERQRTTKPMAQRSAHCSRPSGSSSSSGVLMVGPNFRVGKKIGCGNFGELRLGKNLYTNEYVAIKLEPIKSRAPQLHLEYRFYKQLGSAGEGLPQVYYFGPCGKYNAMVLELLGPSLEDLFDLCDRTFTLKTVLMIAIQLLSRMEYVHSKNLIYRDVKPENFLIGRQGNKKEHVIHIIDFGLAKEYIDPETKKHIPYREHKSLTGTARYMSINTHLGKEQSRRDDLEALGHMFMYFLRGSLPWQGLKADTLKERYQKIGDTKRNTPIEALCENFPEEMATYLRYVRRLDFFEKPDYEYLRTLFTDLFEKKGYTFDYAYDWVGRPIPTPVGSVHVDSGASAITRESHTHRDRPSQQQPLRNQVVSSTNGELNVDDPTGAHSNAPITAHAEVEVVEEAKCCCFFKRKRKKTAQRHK
Chain of Casein kinase I isoform gamma-2 (Homo sapiens) (P78368 whole entry, looked up, canonical isoform): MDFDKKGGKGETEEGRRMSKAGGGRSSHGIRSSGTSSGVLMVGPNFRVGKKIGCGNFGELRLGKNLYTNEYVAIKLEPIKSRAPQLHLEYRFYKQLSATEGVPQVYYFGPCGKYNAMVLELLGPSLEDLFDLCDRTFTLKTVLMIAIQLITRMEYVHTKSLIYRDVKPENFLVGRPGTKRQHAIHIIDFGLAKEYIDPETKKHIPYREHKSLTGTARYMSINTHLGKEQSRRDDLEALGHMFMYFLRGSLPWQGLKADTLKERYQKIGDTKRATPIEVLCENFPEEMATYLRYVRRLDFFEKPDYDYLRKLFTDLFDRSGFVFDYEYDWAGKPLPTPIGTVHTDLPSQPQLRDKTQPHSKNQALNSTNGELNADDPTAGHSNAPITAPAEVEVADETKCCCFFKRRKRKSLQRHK
Chain of Casein kinase I isoform alpha (Homo sapiens) (P48729 2-337 limits assumed): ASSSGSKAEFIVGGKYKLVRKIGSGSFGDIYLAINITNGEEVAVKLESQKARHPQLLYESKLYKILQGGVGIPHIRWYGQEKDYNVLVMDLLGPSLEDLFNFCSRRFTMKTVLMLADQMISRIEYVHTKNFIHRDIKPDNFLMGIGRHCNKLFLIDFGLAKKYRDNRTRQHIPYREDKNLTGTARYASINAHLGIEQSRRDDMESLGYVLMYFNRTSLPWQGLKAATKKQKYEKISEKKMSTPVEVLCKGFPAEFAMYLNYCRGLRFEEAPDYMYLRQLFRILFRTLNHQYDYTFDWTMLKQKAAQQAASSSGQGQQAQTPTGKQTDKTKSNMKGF

As to `CS(=O)(=O)CCNCc1coc(-c2ccc3ncnc(Nc4ccc(OCc5ccccc5)cc4)c3c2)c1`, the inhibition in [1] was determined as 2.44%; in [2], 1.84%; in [3], 3.84%; in assay [4], 2.99%; in [5], 2.93%; in assay [6] it was 1.56%. Moreover, the inhibition in assay [7] is 4.42%; in [8], 1.97%; in assay [9], 2.4%; in [10], 1.63%.
`Nc1ncc(-c2cccc(S(N)(=O)=O)c2)c2scc(-c3ccc(F)c(Cl)c3)c12`: the inhibition turned out to be 3.47% in assay [1]; 3.24% in assay [2]; 4.96% in assay [3]; 2.48% in [4]; 2.51% in [5]; 6.19% in [6]. Moreover, the inhibition came out at 36.5% in [7], 2.96% in [8], 4.15% in assay [9] and 2.73% in assay [10].
With `c1cc(-c2cnn3nc(N4CCOCC4)ccc23)nc(NC2CC2)n1`, the inhibition in [1] is 6.36%; in assay [2], 2.66%; in [3], 5.12%; in assay [4] it was 0.16%; in [5], -3.76%; in assay [6], 5.43%. Besides, the inhibition in assay [7] is 15.8%; in assay [8] it was 3.42%; in assay [9] it was 8.05%; in [10], 3.35%.
For `CCOc1ccc2c(-c3ccnc(Nc4cccc(C(F)(F)F)c4)n3)cnn2n1`, the inhibition was determined as 13.1% in [1]; 2.69% in assay [2]; 3.46% in assay [3]; 0.15% in assay [4]; 0.22% in assay [5]; 0.42% in [6]. In addition, the inhibition in assay [7] was 0.35%; in assay [8], 2.16%; in [9], 3.1%; in assay [10], 2.06%.
As for `COc1ccc(-c2cc3c(N)ncnc3o2)cc1`, the inhibition in [1] is 1.62%; in [2], -1.68%; in assay [3], 1.43%; in [4], -1.12%; in [5], -0.58%; in [6], -2.35%. The inhibition in assay [7] was -1.14%; in assay [8], -1.13%; in assay [9], -0.49%; in [10], -0.59%.
As for `[O-][S+]1CCN(Cc2ccc(-c3ccc4ncnc(Nc5ccc(OCc6cccc(F)c6)c(Cl)c5)c4c3)o2)CC1`, the inhibition worked out at 5.41% in [1]; 5.74% in assay [2]; 5.31% in [3]; 3.26% in assay [4]; 3.22% in assay [5]; 5.02% in assay [6]. Further, the inhibition was 4.04% in [7], 4.04% in [8], 5.15% in assay [9] and 3.65% in assay [10].
Take `Fc1ccc(-c2nn3ncccc3c2-c2ccnc(Nc3ccc4c(c3)OCCO4)n2)cc1`: the inhibition in assay [1] is 4.55%; in assay [2], 4.06%; in assay [3], 2.68%; in assay [4], 1.3%; in assay [5], 1.02%; in assay [6] it was 39.5%. In addition, the inhibition in [7] is 72.5%; in assay [8] it was 14.8%; in [9], 58.5%; in [10], 11.1%.
With `Nc1nc(-c2ccc(F)cc2)c(-c2ccc3ncccc3n2)s1`, the inhibition is 6.6% in [1]; 4.27% in assay [2]; 6.63% in assay [3]; 2.36% in assay [4]; 2.23% in [5]; 3.47% in assay [6]. Moreover, the inhibition was determined as 15.2% in assay [7], 4.29% in [8], 10.5% in [9] and 3.47% in [10].
As to `COc1ccc(CNC(=O)c2ccc(-c3cc(-c4nnc(C)o4)ccc3C)cc2)cc1`, the inhibition in assay [1] is 4.66%; in assay [2], 3.31%; in assay [3], 6.39%; in assay [4] it was 2.67%; in assay [5], 6.58%; in assay [6], -0.51%. Further, the inhibition in assay [7] is 2.48%; in [8], 1.07%; in [9] it was -0.25%; in [10], 1.05%.
On to `CCNC(=O)O[C@H]1CN[C@H](C#Cc2cc3ncnc(Nc4ccc(OCc5cccc(F)c5)c(Cl)c4)c3s2)C1`, for which the inhibition in assay [1] was 3.67%; in [2], 2.93%; in assay [3], -2.91%; in assay [4] it was 3.47%; in [5], -1.23%; in assay [6], 1.8%. For the same compound, the inhibition was determined as 1.43% in assay [7], 2.15% in assay [8], 2.01% in assay [9] and 1.8% in [10].
Consider `CCn1c(-c2nonc2N)nc2c(C#CC(C)(C)O)ncc(OC3CCNCC3)c21`, for which the inhibition in [1] is 45.9%; in assay [2], 20.7%; in [3] it was 71.4%; in [4] it was 0.88%; in assay [5], 2.99%; in assay [6], 2.3%. For the same compound, the inhibition was found to be 8.85% in [7], 2.94% in [8], 4.65% in assay [9] and 2.46% in assay [10].
Consider `COC(=O)Nc1nc2ccc(S(=O)(=O)c3ccc(NC(=O)Nc4cc(C(F)(F)F)ccc4F)cc3)cc2[nH]1`, for which the inhibition in [1] was 3.98%; in assay [2] it was 2.57%; in [3] it was 0.57%; in assay [4], 0.12%; in assay [5], -0.82%; in assay [6], 2.65%. The inhibition is 5.12% in assay [7], 2.34% in assay [8], 2.83% in assay [9] and 1.08% in [10].
In the case of `O=C(O[C@H]1CN[C@H](C#Cc2cc3ncnc(Nc4ccc(Cc5ccccc5)cc4)c3s2)C1)N1CCOCC1`, the inhibition in assay [1] is 1.65%; in assay [2], 0.42%; in assay [3], 0.57%; in assay [4] it was 1.12%; in [5], -0.88%; in [6], 0.51%. Moreover, the inhibition in assay [7] is 1.74%; in [8] it was 2.25%; in assay [9] it was 2.28%; in assay [10] it was 2.49%.
As to `COc1cccc(-c2c[nH]c3c(N/N=C/c4ccncc4)ncnc23)c1`, the inhibition in assay [1] is 34.6%; in [2], 1.82%; in assay [3], -0.71%; in assay [4], 0.73%; in [5], -2.11%; in assay [6], 5.65%. For the same compound, the inhibition in assay [7] is 7.98%; in assay [8] it was 1.21%; in assay [9], 4.05%; in assay [10], 0.6%.
With `COc1ccc(-c2cc(-c3c[nH]nc3-c3ccccn3)ccn2)cc1`, the inhibition in assay [1] turned out to be 6.38%; in assay [2], 3.33%; in assay [3] it was 5.54%; in assay [4], 2.38%; in assay [5] it was 3.88%; in assay [6], 3.31%. The inhibition in assay [7] was determined as 11.5%; in [8], 4.71%; in assay [9], 5.78%; in assay [10] it was 3.51%.
For the compound `CS(=O)(=O)CCNCc1ccc(-c2ccc3ncnc(Nc4ccc(OCc5ccccc5)c(C(F)(F)F)c4)c3c2)o1`, the inhibition in [1] came out at 1.05%; in [2], 3.83%; in [3] it was 3.88%; in [4], 0.53%; in assay [5], 0.75%; in assay [6] it was 2.27%. In addition, the inhibition was determined as 0.82% in assay [7], 3.86% in assay [8], 8.13% in assay [9] and 3.82% in [10].
Turning to `CCn1c(-c2nonc2N)nc2ccccc21`, the inhibition is 3.36% in [1]; 2.04% in [2]; 0.61% in [3]; 0.97% in assay [4]; -0.93% in [5]; 2.92% in assay [6]. The inhibition in assay [7] turned out to be 3.37%; in assay [8], 1.61%; in assay [9], 3.25%; in assay [10], 0.92%.
